Test results published in paper PMC7862700, “An all-to-all approach to the identification of sequence-specific readers for epigenetic DNA modifications on cytosine”.

Legend:
Experiment in all cases: DAPPL (digital affinity profiling via proximity ligation, sequencing); 10 mM Tris-HCl pH 7.5, 50 mM NaCl, 1 mM DTT, 4% glycerol, room temperature, 30 min; GST-TFs on glutathione beads, 16-mer random dsDNA library, 0.1% formaldehyde crosslink after washing; high values mean tight binding
[1] = target: T1, FEV (Homo sapiens, UniProt Q99581 1-238); conditions: protein: recombinant; tags: N-terminal GST; dsDNA, one strand shown
T1 sequence: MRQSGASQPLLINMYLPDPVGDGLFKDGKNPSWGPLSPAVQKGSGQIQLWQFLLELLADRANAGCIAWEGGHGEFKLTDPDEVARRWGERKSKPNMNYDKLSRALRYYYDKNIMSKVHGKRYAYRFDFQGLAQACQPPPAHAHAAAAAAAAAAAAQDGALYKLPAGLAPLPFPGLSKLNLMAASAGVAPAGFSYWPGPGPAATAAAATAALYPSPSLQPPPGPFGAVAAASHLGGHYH
Outline: (§1)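 Pools of DNA-barcoded human transcription factors, expressed in yeast as GST fusions on glutathione beads and combined with a tag-only sample, were incubated with 200 nmole of a 16-mer random double-stranded DNA library. Incubation took 30 min at room temperature in Tris/NaCl/DTT/glycerol buffer and was followed by washing, 0.1% formaldehyde crosslinking, proximity ligation (BsaI/T4 ligase, 1 h, 37 °C), PCR amplification and sequencing on an Illumina NextSeq500. Binding signal is the ratio of a hexamer's read frequency for a factor to its frequency for the tag-only sample.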

[2] = target: ETV5 (Homo sapiens, UniProt P41161 1-510); conditions: protein: recombinant; tags: N-terminal GST; dsDNA, one strand shown
Sequence of ETV5 (P41161 whole entry): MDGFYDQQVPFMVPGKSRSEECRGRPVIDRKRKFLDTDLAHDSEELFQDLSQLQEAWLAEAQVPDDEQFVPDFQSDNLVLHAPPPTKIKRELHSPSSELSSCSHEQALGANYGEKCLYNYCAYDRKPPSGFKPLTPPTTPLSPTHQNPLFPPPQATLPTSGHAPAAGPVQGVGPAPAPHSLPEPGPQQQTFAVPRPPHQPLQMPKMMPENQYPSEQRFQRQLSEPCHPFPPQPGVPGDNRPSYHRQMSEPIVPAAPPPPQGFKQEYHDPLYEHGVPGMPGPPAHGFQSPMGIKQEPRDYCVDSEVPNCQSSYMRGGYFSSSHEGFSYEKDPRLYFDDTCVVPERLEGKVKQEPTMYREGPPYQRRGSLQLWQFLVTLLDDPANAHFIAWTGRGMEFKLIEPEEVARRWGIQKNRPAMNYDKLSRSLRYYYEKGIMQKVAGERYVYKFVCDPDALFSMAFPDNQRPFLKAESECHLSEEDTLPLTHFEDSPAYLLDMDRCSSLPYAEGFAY
Outline: as §1

[3] = target: HSF1 (Homo sapiens, UniProt Q00613 1-529); conditions: protein: recombinant; tags: N-terminal GST; chain copies: 3; dsDNA, one strand shown
Sequence of HSF1 (Q00613 whole entry): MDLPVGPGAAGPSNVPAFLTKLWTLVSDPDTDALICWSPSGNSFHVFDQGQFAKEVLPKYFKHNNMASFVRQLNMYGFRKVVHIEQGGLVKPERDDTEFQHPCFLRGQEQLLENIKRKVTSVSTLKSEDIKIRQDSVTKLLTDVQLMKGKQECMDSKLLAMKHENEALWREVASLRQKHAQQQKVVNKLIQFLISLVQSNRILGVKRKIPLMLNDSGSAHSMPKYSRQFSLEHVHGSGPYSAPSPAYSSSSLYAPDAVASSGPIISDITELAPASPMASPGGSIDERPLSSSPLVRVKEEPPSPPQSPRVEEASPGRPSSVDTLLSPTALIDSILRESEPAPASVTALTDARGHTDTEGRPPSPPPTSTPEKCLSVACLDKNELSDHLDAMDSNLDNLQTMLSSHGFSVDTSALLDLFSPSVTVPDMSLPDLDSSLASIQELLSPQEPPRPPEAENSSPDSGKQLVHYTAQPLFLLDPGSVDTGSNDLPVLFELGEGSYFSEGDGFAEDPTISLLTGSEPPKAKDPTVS
Outline: as §1

[4] = target: T2, SPIC (Homo sapiens, UniProt Q8N5J4 1-248); conditions: protein: recombinant; tags: N-terminal GST; dsDNA, one strand shown
T2 sequence: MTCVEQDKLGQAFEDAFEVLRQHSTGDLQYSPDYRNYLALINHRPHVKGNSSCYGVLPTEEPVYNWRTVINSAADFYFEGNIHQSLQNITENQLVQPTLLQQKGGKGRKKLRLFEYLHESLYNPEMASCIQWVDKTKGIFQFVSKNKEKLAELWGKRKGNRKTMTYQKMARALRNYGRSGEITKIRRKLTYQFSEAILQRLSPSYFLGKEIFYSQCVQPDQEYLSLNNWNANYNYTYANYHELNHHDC
Outline: as §1

[5] = target: ELF4 (Homo sapiens, UniProt Q99607 1-663); conditions: protein: recombinant; tags: N-terminal GST; dsDNA, one strand shown
Sequence of ELF4 (Q99607 whole entry): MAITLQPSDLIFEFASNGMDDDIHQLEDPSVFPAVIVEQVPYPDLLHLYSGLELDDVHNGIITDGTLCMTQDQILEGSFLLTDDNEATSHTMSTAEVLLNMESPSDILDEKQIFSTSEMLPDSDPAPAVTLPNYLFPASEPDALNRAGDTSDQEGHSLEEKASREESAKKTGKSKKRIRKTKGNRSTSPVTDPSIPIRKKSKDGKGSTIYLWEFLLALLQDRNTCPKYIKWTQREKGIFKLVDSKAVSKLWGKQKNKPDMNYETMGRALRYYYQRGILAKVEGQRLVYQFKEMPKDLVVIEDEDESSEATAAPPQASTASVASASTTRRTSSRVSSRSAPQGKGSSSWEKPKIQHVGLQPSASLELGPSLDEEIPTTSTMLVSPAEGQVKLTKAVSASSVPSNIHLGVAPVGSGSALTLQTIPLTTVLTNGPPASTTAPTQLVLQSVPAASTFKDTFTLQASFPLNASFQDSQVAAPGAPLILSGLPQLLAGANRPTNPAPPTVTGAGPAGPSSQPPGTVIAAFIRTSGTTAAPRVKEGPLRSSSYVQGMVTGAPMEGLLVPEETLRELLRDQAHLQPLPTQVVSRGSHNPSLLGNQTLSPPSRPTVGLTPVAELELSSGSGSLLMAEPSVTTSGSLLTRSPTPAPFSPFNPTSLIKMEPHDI
Outline: as §1

[6] = target: T3, ELK4 (Homo sapiens, UniProt P28324-2 1-405); conditions: protein: recombinant; tags: N-terminal GST; dsDNA, one strand shown
T3 sequence: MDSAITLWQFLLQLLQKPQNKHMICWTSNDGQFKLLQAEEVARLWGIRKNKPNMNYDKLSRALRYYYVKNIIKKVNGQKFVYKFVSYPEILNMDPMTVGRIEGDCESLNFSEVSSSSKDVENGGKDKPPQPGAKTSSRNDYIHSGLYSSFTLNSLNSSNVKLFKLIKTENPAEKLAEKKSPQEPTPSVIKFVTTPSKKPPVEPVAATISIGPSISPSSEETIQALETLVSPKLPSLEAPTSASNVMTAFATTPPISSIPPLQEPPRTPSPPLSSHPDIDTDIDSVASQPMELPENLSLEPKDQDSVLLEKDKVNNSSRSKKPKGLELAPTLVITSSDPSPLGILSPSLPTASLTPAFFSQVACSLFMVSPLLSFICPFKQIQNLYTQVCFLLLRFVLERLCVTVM
Outline: as §1

[7] = target: T4, ETV2 (Homo sapiens, UniProt O00321 1-342); conditions: protein: recombinant; tags: N-terminal GST; dsDNA, one strand shown
T4 sequence: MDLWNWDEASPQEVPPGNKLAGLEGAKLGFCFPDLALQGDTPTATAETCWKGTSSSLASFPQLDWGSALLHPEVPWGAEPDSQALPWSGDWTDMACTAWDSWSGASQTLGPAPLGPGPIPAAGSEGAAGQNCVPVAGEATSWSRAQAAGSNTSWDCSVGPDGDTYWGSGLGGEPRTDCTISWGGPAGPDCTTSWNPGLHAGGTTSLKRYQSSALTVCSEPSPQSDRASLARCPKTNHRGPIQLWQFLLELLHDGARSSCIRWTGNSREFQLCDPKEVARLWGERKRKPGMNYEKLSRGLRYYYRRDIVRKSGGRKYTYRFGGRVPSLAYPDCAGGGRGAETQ
Outline: as §1

[8] = target: T5, ELF3 (Homo sapiens, UniProt P78545 1-371); conditions: protein: recombinant; tags: N-terminal GST; dsDNA, one strand shown
T5 sequence: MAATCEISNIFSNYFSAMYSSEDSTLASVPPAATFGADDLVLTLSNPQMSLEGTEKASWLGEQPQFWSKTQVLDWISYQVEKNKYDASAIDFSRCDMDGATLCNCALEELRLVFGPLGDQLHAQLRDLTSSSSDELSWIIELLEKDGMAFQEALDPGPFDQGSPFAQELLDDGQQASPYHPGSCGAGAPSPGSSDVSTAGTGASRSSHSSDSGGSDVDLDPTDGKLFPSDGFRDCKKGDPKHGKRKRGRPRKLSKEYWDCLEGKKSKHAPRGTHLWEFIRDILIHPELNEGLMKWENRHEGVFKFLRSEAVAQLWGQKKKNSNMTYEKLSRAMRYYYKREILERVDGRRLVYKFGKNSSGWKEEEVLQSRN
Outline: as §1

[9] = target: CRX (Homo sapiens, UniProt O43186 1-299); conditions: protein: recombinant; tags: N-terminal GST; dsDNA, one strand shown
Sequence of CRX (O43186 whole entry): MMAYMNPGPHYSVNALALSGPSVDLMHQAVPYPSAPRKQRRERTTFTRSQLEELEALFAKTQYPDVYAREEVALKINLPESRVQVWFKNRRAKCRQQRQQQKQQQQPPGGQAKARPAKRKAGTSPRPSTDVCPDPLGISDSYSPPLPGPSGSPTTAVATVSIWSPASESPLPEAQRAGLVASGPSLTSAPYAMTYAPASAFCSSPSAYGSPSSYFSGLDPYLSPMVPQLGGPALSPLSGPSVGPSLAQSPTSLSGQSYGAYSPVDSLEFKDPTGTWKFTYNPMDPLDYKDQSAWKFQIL
Outline: as §1

[10] = target: ETV1 (Homo sapiens, UniProt P50549 1-477); conditions: protein: recombinant; tags: N-terminal GST; dsDNA, one strand shown
Sequence of ETV1 (P50549 whole entry): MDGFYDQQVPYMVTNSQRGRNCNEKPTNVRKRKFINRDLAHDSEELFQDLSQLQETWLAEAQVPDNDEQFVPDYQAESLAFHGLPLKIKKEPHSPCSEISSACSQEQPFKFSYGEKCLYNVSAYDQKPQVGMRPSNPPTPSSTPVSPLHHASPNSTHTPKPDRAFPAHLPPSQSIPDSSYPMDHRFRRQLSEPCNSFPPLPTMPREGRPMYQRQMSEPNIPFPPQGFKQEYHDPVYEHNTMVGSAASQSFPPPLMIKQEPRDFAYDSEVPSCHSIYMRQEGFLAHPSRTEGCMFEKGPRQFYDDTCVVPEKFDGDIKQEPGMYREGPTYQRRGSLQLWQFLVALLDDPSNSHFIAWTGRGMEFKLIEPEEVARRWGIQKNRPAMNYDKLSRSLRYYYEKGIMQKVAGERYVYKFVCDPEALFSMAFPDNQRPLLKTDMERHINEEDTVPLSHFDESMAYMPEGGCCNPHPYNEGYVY
Outline: as §1

Sequence	binding signal [1]	binding signal [2]	binding signal [3]	binding signal [4]	binding signal [5]	binding signal [6]	binding signal [7]	binding signal [8]	binding signal [9]	binding signal [10]
CGATTG	1.12 fold enrichment (6-mer frequency, TF over GST control)	1.18 fold enrichment (6-mer frequency, TF over GST control)	1.21 fold enrichment (6-mer frequency, TF over GST control)	1.08 fold enrichment (6-mer frequency, TF over GST control)	1.28 fold enrichment (6-mer frequency, TF over GST control)	1.34 fold enrichment (6-mer frequency, TF over GST control)	1.08 fold enrichment (6-mer frequency, TF over GST control)	1.14 fold enrichment (6-mer frequency, TF over GST control)	1.16 fold enrichment (6-mer frequency, TF over GST control)	1.16 fold enrichment (6-mer frequency, TF over GST control)
TTCTTT	1.19 fold enrichment (6-mer frequency, TF over GST control)	1.14 fold enrichment (6-mer frequency, TF over GST control)	1.7 fold enrichment (6-mer frequency, TF over GST control)	1.2 fold enrichment (6-mer frequency, TF over GST control)	1.28 fold enrichment (6-mer frequency, TF over GST control)	1.25 fold enrichment (6-mer frequency, TF over GST control)	1.27 fold enrichment (6-mer frequency, TF over GST control)	1.28 fold enrichment (6-mer frequency, TF over GST control)	1.44 fold enrichment (6-mer frequency, TF over GST control)	1.29 fold enrichment (6-mer frequency, TF over GST control)
AAGTCC	1.34 fold enrichment (6-mer frequency, TF over GST control)	1.28 fold enrichment (6-mer frequency, TF over GST control)	1.08 fold enrichment (6-mer frequency, TF over GST control)	1.3 fold enrichment (6-mer frequency, TF over GST control)	1.19 fold enrichment (6-mer frequency, TF over GST control)	1.25 fold enrichment (6-mer frequency, TF over GST control)	1.19 fold enrichment (6-mer frequency, TF over GST control)	1.3 fold enrichment (6-mer frequency, TF over GST control)	1.19 fold enrichment (6-mer frequency, TF over GST control)	1.26 fold enrichment (6-mer frequency, TF over GST control)
TTGGCA	1.13 fold enrichment (6-mer frequency, TF over GST control)	1.07 fold enrichment (6-mer frequency, TF over GST control)	1.04 fold enrichment (6-mer frequency, TF over GST control)	1.17 fold enrichment (6-mer frequency, TF over GST control)	1.16 fold enrichment (6-mer frequency, TF over GST control)	1.34 fold enrichment (6-mer frequency, TF over GST control)	1.25 fold enrichment (6-mer frequency, TF over GST control)	1.07 fold enrichment (6-mer frequency, TF over GST control)	1.12 fold enrichment (6-mer frequency, TF over GST control)	1.18 fold enrichment (6-mer frequency, TF over GST control)
TTGGTA	1.17 fold enrichment (6-mer frequency, TF over GST control)	1.23 fold enrichment (6-mer frequency, TF over GST control)	1.16 fold enrichment (6-mer frequency, TF over GST control)	1.2 fold enrichment (6-mer frequency, TF over GST control)	1.25 fold enrichment (6-mer frequency, TF over GST control)	1.34 fold enrichment (6-mer frequency, TF over GST control)	1 fold enrichment (6-mer frequency, TF over GST control)	1.25 fold enrichment (6-mer frequency, TF over GST control)	1.34 fold enrichment (6-mer frequency, TF over GST control)	1.24 fold enrichment (6-mer frequency, TF over GST control)
GAACTA	1.25 fold enrichment (6-mer frequency, TF over GST control)	1.33 fold enrichment (6-mer frequency, TF over GST control)	1.32 fold enrichment (6-mer frequency, TF over GST control)	1.48 fold enrichment (6-mer frequency, TF over GST control)	1.21 fold enrichment (6-mer frequency, TF over GST control)	1.25 fold enrichment (6-mer frequency, TF over GST control)	1.31 fold enrichment (6-mer frequency, TF over GST control)	1.23 fold enrichment (6-mer frequency, TF over GST control)	1.13 fold enrichment (6-mer frequency, TF over GST control)	1.37 fold enrichment (6-mer frequency, TF over GST control)
CCTTAA	1.33 fold enrichment (6-mer frequency, TF over GST control)	1.25 fold enrichment (6-mer frequency, TF over GST control)	1.62 fold enrichment (6-mer frequency, TF over GST control)	1.22 fold enrichment (6-mer frequency, TF over GST control)	1.3 fold enrichment (6-mer frequency, TF over GST control)	1.27 fold enrichment (6-mer frequency, TF over GST control)	1.35 fold enrichment (6-mer frequency, TF over GST control)	1.37 fold enrichment (6-mer frequency, TF over GST control)	2.17 fold enrichment (6-mer frequency, TF over GST control)	1.34 fold enrichment (6-mer frequency, TF over GST control)
TCCAAG	1.03 fold enrichment (6-mer frequency, TF over GST control)	1.07 fold enrichment (6-mer frequency, TF over GST control)	1.23 fold enrichment (6-mer frequency, TF over GST control)	1.11 fold enrichment (6-mer frequency, TF over GST control)	1.07 fold enrichment (6-mer frequency, TF over GST control)	1.04 fold enrichment (6-mer frequency, TF over GST control)	1.19 fold enrichment (6-mer frequency, TF over GST control)	1.11 fold enrichment (6-mer frequency, TF over GST control)	1.2 fold enrichment (6-mer frequency, TF over GST control)	1.13 fold enrichment (6-mer frequency, TF over GST control)
